Test results published in PubChem BioAssay.
Several values for one entry are separate records, joined by “and”; a condition that tells them apart may be missing. Equal values may be shown once. For some assays here: Measured potencies and affinities stand elsewhere. Where a structure was tested more than once in an assay, its records may differ in their call. Activity calls are given as the source filed them. Unless noted, no rule for the calls is given here.

Legend:
[1] = antimalarial activity against Dd2 strain (AID 2302;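 active = growth inhibition above 50% at the single 2 µM test dose, taken to imply half-maximal potency below 2 µM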;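 also: 0% = DMSO untreated growth and 100% = chloroquine plus artemisinin killed control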); conditions: P. falciparum Dd2 in RBCs, LDH growth readout, 72 h; at 2 µM; stronger effect = higher value
[2] = human hepatoma cell viability loss – ATP luminescence, cytotoxicity control for P. falciparum antimalarial project, primary screen (AID 2303;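 active = inhibition above 50%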;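 also: 0% = DMSO wells and 100% = digitonin-killed cells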); conditions: HepG2 viability, 24-48 h, at 10 µM, stronger effect = higher value
[3] = molecular target: L-lactate dehydrogenase (Plasmodium falciparum (isolate CDC / Honduras)) (UniProt Q27743); assay: PfLDH activity inhibition – cell lysate, 3D7 strain, counter-screen for P. falciparum growth inhibition project (AID 2304);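 also: 0% = vehicle and 100% = reference inhibitor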; conditions: P. falciparum 3D7 crude extract, LDH APAD/NBT absorbance; at 2 µM; stronger effect = higher value
[4] = inhibition of 3D7 malaria parasite growth – strain 3D7 (AID 2306);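 also: 0% = DMSO wells and 100% = chloroquine plus artemisinin control wells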; conditions: P. falciparum 3D7 erythrocytic growth, LDH absorbance, 72 h; at 2 µM; stronger effect = higher value
[5] = molecular target: Calcium-dependent protein kinase 1 (Plasmodium falciparum (isolate 3D7)) (UniProt P62344); assay: PfCDPK1 kinase inhibitors, biochemical, TCAMS library (AID 1159585; cut-off not given, nearly all actives have IC50 up to about 0.98 µM;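 also: inhibitors leave more ATP so luminescence rises with inhibition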); conditions: recombinant PfCDPK1, Kinase-Glo ATP depletion luminescence
[6] = molecular target: Plasmodium falciparum protein kinase 6 (PK6, PF3D7_1337100) (UniProt Q8IDW1); assay: PfPK6 kinase inhibitors, biochemical, TCAMS library (AID 1159586); conditions: recombinant PfPK6, Kinase-Glo ATP depletion luminescence
[7] = molecular target: Protein kinase 7 (PK7), Plasmodium falciparum 3D7 (PF3D7_0213400) (UniProt Q7YTF7); assay: inhibition of Plasmodium PK7 catalytic activity – biochemical, TCAMS antimalarial set, Kinase-Glo luminescence (AID 1159587); conditions: recombinant PfPK7, Kinase-Glo ATP depletion luminescence
[8] = molecular target: Calcium-dependent protein kinase 4 (Plasmodium falciparum (isolate 3D7)) (UniProt Q8IBS5); assay: PfCDPK4 kinase inhibitors, biochemical, TCAMS library (AID 1159588; cut-off not given, nearly all actives have IC50 up to about 0.91 µM); conditions: recombinant PfCDPK4, Kinase-Glo ATP depletion luminescence
Calcium-dependent protein kinase 4 (Plasmodium falciparum (isolate 3D7)), sequence (Q8IBS5 whole entry, looked up): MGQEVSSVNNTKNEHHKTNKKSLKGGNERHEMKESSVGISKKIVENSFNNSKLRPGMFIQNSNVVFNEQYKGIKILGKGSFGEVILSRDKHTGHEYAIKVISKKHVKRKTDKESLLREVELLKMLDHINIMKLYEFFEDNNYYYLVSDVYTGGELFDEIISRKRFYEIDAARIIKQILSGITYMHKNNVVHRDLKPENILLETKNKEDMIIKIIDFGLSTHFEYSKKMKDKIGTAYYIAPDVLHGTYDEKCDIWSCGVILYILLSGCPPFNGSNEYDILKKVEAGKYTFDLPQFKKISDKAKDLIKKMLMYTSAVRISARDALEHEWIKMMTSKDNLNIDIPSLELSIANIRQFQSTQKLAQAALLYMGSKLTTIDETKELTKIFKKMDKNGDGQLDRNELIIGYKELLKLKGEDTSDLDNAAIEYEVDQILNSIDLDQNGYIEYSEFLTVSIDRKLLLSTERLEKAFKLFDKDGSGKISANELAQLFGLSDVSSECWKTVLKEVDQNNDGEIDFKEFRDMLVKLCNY

Calcium-dependent protein kinase 1 (Plasmodium falciparum (isolate 3D7)), sequence (P62344 whole entry, looked up): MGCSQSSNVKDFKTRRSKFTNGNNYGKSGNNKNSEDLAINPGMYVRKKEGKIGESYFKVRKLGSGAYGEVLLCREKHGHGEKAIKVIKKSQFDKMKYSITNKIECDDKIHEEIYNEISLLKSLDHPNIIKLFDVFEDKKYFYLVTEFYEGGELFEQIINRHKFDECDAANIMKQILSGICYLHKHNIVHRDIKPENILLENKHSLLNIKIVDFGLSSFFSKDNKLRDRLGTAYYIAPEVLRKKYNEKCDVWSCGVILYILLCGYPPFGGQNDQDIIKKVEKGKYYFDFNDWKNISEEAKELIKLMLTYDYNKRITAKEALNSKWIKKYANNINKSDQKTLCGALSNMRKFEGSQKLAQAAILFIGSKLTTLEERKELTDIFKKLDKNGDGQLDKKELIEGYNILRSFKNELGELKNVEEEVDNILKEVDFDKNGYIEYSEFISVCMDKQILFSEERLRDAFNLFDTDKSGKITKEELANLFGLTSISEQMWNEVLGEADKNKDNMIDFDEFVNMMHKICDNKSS
Plasmodium falciparum protein kinase 6 (PK6, PF3D7_1337100), sequence (Q8IDW1 1-305): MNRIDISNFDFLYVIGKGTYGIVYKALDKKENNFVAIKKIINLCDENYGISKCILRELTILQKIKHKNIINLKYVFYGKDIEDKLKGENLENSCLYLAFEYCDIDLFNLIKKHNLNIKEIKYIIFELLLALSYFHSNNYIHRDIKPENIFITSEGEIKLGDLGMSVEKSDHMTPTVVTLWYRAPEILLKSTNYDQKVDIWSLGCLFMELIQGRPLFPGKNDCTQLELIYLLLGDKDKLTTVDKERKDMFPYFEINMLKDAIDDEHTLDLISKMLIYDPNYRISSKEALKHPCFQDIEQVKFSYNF
Protein kinase 7 (PK7), Plasmodium falciparum 3D7 (PF3D7_0213400), sequence (Q7YTF7 1-343): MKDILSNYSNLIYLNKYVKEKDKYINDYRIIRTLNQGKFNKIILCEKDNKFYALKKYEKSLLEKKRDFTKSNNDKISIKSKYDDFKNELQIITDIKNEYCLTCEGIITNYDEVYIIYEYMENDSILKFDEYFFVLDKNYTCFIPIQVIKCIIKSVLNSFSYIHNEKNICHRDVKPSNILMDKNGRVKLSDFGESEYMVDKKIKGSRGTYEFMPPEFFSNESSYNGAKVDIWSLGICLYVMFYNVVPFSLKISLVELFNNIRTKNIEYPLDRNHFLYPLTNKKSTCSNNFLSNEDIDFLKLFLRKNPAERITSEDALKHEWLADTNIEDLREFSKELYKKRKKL
L-lactate dehydrogenase (Plasmodium falciparum (isolate CDC / Honduras)), sequence (Q27743 whole entry, looked up): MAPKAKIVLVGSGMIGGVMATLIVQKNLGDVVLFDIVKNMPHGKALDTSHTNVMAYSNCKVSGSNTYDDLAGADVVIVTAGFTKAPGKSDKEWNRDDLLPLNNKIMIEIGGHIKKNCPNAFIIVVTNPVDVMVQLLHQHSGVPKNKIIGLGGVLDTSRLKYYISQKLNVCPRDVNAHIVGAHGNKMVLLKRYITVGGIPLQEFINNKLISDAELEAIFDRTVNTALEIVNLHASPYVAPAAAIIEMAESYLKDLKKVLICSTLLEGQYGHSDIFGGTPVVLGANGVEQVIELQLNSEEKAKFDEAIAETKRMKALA

O=C(/C=C/c1ccc(Cl)c(Cl)c1)Nc1cccc(CN2CCC(c3c[nH]c4ccccc34)CC2)c1
inactive: inhibition [2] 15% | inhibition [3] 0% | outcome [5] | outcome [6] | outcome [7] | outcome [8]
active: growth inhibition [1] 91% | growth inhibition [4] 99%

CC[C@H]1CN2CC[C@H]1C[C@H]2[C@H](O)c1cc(-c2ccccc2C(F)(F)F)nc2ccc(OC)cc12
inactive: inhibition [2] -4% | inhibition [3] -5% | outcome [5] | outcome [6] | outcome [7] | outcome [8]
active: growth inhibition [1] 99% | growth inhibition [4] 98%

CC[C@H]1CN2CCc3cc(OC)c(OC)cc3[C@@H]2C[C@@H]1C[C@H]1NCCc2c1cc(OC)c(O)c2I
active: growth inhibition [1] 101% | inhibition [2] 54% | growth inhibition [4] 101%
inactive: inhibition [3] -4% | outcome [5] | outcome [6] | outcome [7] | outcome [8]

COc1ccc(N(c2nc(-c3cc(Cl)ccc3Cl)cs2)C2CCNCC2)cc1
active: growth inhibition [4] 91%
inactive: growth inhibition [1] 4% | inhibition [2] 17% | inhibition [3] -2% | outcome [5] | outcome [6] | outcome [7] | outcome [8]

O=C(C=Cc1ccc(-c2ccccc2)cc1)NC1CCC(CN2CCC(c3c[nH]c4ccccc34)CC2)CC1 (configuration not stated)
active: growth inhibition [1] 85% and 98% | growth inhibition [4] 101%
inactive: inhibition [3] -7% | outcome [5] | outcome [6] | outcome [7] | outcome [8]
43% (inactive) and 97% (active): inhibition [2]

CCCc1c(C(=O)NC2CCC(CN3CCC(c4c[nH]c5ccccc45)CC3)CC2)cnn1-c1c(Cl)cc(Cl)cc1Cl (configuration not stated)
active: growth inhibition [4] 100%
inactive: growth inhibition [1] 49% | inhibition [2] 41% | inhibition [3] -5% | outcome [5] | outcome [6] | outcome [7] | outcome [8]

CSc1nccc(-c2ccc(S(=O)(=O)NC3CCC(CN4CCC(c5c[nH]c6ccccc56)CC4)CC3)s2)n1 (configuration not stated)
67% (active) and 33% (inactive): growth inhibition [1]
36% (inactive) and 61% (active): inhibition [2]
active: growth inhibition [4] 101%
inactive: inhibition [3] -1% and 4% | outcome [5] | outcome [6] | outcome [7] | outcome [8]

COc1cccc(C(=O)[C@H]2C[C@@H]2CN2CC=C(c3c[nH]c4cccc(Br)c34)CC2)c1
inactive: inhibition [2] 22% | inhibition [3] -3% | outcome [5] | outcome [6] | outcome [7] | outcome [8]
active: growth inhibition [1] 85% | growth inhibition [4] 96%

CCOC(C(=O)OCC1CCCN1C)(c1ccccc1)c1ccccc1 (configuration not stated)
inactive: growth inhibition [1] 3% | inhibition [2] 13% | inhibition [3] 6% | outcome [5] | outcome [6] | outcome [7] | outcome [8]
active: growth inhibition [4] 97%

Cc1ccc(CC(C)NCC(O)c2cccc(C#N)c2)cc1 (configuration not stated)
inactive: inhibition [2] 2% | inhibition [3] -2% | outcome [5] | outcome [6] | outcome [7] | outcome [8]
active: growth inhibition [1] 86% | growth inhibition [4] 94%

O=C(/C=C/c1ccc(Cl)c(Cl)c1)N1CCC(CN2[C@@H]3CC[C@H]2CC(c2c[nH]c4ccccc24)C3)CC1 (some centres not stated)
active: growth inhibition [1] 66% | inhibition [2] 84% | growth inhibition [4] 100%
inactive: inhibition [3] -3% | outcome [5] | outcome [6] | outcome [7] | outcome [8]

CN1[C@@H]2CC[C@H]1c1cc(NC(=O)c3cc(-c4ccc(Cl)cc4)cs3)ccc12
inactive: growth inhibition [1] 35% | inhibition [3] -2% | outcome [5] | outcome [6] | outcome [7] | outcome [8]
active: inhibition [2] 62% | growth inhibition [4] 90%

O=C(/C=C/c1ccc(Cl)c(Cl)c1)NCCCCCN1C2CCC1CC(c1c[nH]c3ccccc13)C2 (configuration not stated)
inactive: growth inhibition [1] 4% | inhibition [3] -1% | outcome [5] | outcome [6] | outcome [7] | outcome [8]
active: inhibition [2] 54% | growth inhibition [4] 98%

COCCNCc1cccc(-c2ccc(CN(C(=O)NC3CCCCC3)C3CCN(Cc4ccccc4)CC3)cc2)c1
inactive: growth inhibition [1] 31% | inhibition [2] 32% | inhibition [3] 6% | outcome [5] | outcome [6] | outcome [7] | outcome [8]
active: growth inhibition [4] 101%

CCN(Cc1ccccc1)CC(O)c1ccc(Cl)c(Cl)c1 (configuration not stated)
active: growth inhibition [1] 71% | growth inhibition [4] 96%
inactive: inhibition [2] 2% | inhibition [3] 1% | outcome [5] | outcome [6] | outcome [7] | outcome [8]

CCCCCCCc1cc(=O)c2ccccc2[nH]1
inactive: inhibition [2] 5% | inhibition [3] 1% | outcome [5] | outcome [6] | outcome [7] | outcome [8]
active: growth inhibition [1] 94% | growth inhibition [4] 96%

CC(C)CCNC(=O)c1cc(C(=O)c2cc(F)ccc2O)cn(CCC(C)C)c1=O
inactive: growth inhibition [1] 45% | inhibition [2] 14% | inhibition [3] -1% | outcome [5] | outcome [6] | outcome [7] | outcome [8]
active: growth inhibition [4] 100%

OC(CNCc1ccccc1OC(F)F)c1cccc(C(F)(F)F)c1 (configuration not stated)
inactive: inhibition [2] 2% | inhibition [3] -2% | outcome [5] | outcome [6] | outcome [7] | outcome [8]
active: growth inhibition [1] 52% | growth inhibition [4] 97%

CCC1(C)CC(CCNCc2ccccc2O)(c2ccc(F)cc2)CCO1 (configuration not stated)
active: growth inhibition [4] 98%
inactive: growth inhibition [1] 32% | inhibition [2] 20% | inhibition [3] 6% | outcome [5] | outcome [6] | outcome [7] | outcome [8]
